Assay results taken from the antibiotic and cytotoxicity screens of Wong et al. (2023).
Among all 39,000 compounds or so, about 1,500 (3.8%) were called active. The sample as a whole holds a higher share of actives than the screen did.

Each compound was assayed on HSkMC (human skeletal muscle cells) (assay: cytotoxicity call (relative viability < 0.9)). Details: 10 µM.

Row | SMILES | cytotoxicity call
1 | C[C@H]1CN([C@@H](C)CO)C(=O)Cc2cc(NC(=O)Nc3ccc(C(F)(F)F)cc3)ccc2O[C@H]1CN(C)S(C)(=O)=O | inactive
2 | C[N+](C)(C)CCCC[C@@H]1NC(=O)[C@@H]2C[C@H](C(=O)NCc3ccc(F)cc3)[C@H](c3cccc(OCCO)c3)N2C1=O | inactive
3 | C[C@@H]1CN([C@H](C)CO)C(=O)Cc2cc(NC(=O)Nc3cccc4ccccc34)ccc2O[C@@H]1CN(C)S(=O)(=O)c1ccc(F)cc1 | inactive
4 | N[C@H]1CCCN(c2ncccn2)C1 | inactive
5 | COc1ccc2c3c(n(c2c1)C)[C@H](CO)N(C[C@]13CCN(CC1)C(=O)c1ccccc1)C(=O)Nc1ccccc1F | active
6 | Cc1ccc(S(=O)(=O)Nc2ccc3c(c2)CC(=O)N([C@@H](C)CO)C[C@H](C)[C@H](CN(C)Cc2ccc(Oc4ccccc4)cc2)O3)cc1 | active
7 | C[C@H](CO)N1C[C@H](C)[C@@H](CN(C)S(=O)(=O)c2ccc(Oc3ccccc3)cc2)OCc2cnnn2CCCC1=O | inactive
8 | O=C(C[C@H]1C[C@H]2c3cc(NS(=O)(=O)c4ccc(F)cc4)ccc3O[C@H]2[C@@H](CO)O1)NCc1ccccc1F | inactive
9 | Cc1nn(C[C@@H](O)Cn2cnc3c2c(=O)n(C)c(=O)n3C)c(C)c1Br | inactive
10 | C[C@@H]1CN([C@@H](C)CO)C(=O)Cc2cc(NC(=O)CCN3CCOCC3)ccc2O[C@H]1CN(C)C(=O)NC1CCCCC1 | inactive
11 | O=C(CN1CCOCC1)N[C@H]1CC[C@H](CCNC(=O)C2CCCCC2)O[C@@H]1CO | inactive
12 | CCNC(=O)C[C@@H]1C=C[C@H](NC(=O)C2CCOCC2)[C@H](CO)O1 | inactive
13 | C[C@H]1CN([C@@H](C)CO)C(=O)c2cc(NC(=O)Nc3ccc4c(c3)OCO4)ccc2O[C@H]1CN(C)Cc1ccc(C(F)(F)F)cc1 | inactive
14 | C[C@@H]1CCCCO[C@H](CN(C)Cc2ccc(C(F)(F)F)cc2)[C@H](C)CN([C@H](C)CO)C(=O)c2cc(NC(=O)Nc3ccc(C(F)(F)F)cc3)ccc2O1 | active
15 | COc1ccc(C#Cc2ccc3c(c2)[C@]2(C(=O)N3)[C@H](C(=O)O)[C@H]3C(=O)O[C@H](c4ccccc4)[C@H](c4ccccc4)N3[C@@H]2c2ccccc2OCCO)cc1 | inactive
16 | C[C@H]1CN([C@@H](C)CO)C(=O)Cc2cc(NC(=O)Nc3ccc(F)cc3)ccc2O[C@H]1CN(C)Cc1ccc(C(F)(F)F)cc1 | active
17 | OC[C@@H]1CC[C@@H]2O[C@H](CCc3ccc(C#CCc4ccccc4)cc3)[C@H](n3cc(-c4ccccc4)nn3)C[C@@H]2O1 | inactive
18 | CCC(=O)OC1(C(=O)CCl)C(C)CC2C3CCC4=CC(=O)C=CC4(C)C3(F)C(O)CC21C (stereo not given) | inactive
19 | C[C@@H]1CN([C@H](C)CO)C(=O)c2cc(NS(=O)(=O)c3ccc(F)cc3)ccc2O[C@@H]1CN(C)S(=O)(=O)c1cn(C)cn1 | inactive
20 | C[C@H]1CN([C@@H](C)CO)C(=O)c2cc(C#Cc3ccccc3F)cnc2O[C@@H]1CN(C)S(=O)(=O)c1ccccc1F | inactive

Row | SMILES | cytotoxicity call
21 | C[C@@H]1CN([C@H](C)CO)C(=O)c2cc(NS(=O)(=O)c3ccc(Cl)cc3)ccc2O[C@@H](C)CCCCO[C@H]1CN(C)C(=O)Nc1ccc(C(F)(F)F)cc1 | active
22 | C[C@@H]1CN([C@H](C)CO)C(=O)c2cc(NC(=O)Nc3ccccc3)ccc2O[C@H]1CN(C)S(=O)(=O)c1cn(C)cn1 | inactive
23 | O=C(C[C@H]1CC[C@@H]2[C@H](COC[C@H](O)CN2S(=O)(=O)c2ccc(F)cc2)O1)NCCN1CCCCC1 | inactive
24 | C[C@H]1CN([C@@H](C)CO)C(=O)c2cc(NC(=O)Nc3ccc4c(c3)OCO4)ccc2O[C@H]1CN(C)C(=O)Nc1cccc2ccccc12 | inactive
25 | COc1ccc(NC(=O)Nc2ccc3c(c2)C(=O)N([C@H](C)CO)C[C@H](C)[C@@H](CN(C)Cc2ccc(Cl)c(Cl)c2)OCCCC[C@@H](C)O3)cc1 | inactive
26 | CCC1C=C2C(=O)OC(=O)C2CC2=C(C(=O)OC2=O)C(OC(C)=O)C1CC (stereo not given) | inactive
27 | COc1cc(OC)c(S(=O)(=O)N(C)Cc2ccccc2)cc1S(=O)(=O)N(C)Cc1ccccc1 | inactive
28 | C[C@H](CO)N1C[C@H](C)[C@@H](CN(C)Cc2ccc(-c3ccccc3)cc2)Oc2ccc(NC(=O)Nc3ccc(C(F)(F)F)cc3)cc2CC1=O | active
29 | C[C@H]1CN([C@@H](C)CO)C(=O)c2cc(NC(=O)CCCCCC(=O)Nc3ccccc3N)ccc2O[C@@H]1CN(C)S(C)(=O)=O | inactive
30 | COc1ccccc1CNC(=O)C[C@@H]1C[C@@H]2c3cc(NC(=O)c4ccc5c(c4)OCO5)ccc3O[C@@H]2[C@H](CO)O1 | inactive
31 | COc1ccc(S(=O)(=O)Nc2ccc3c(c2)C(=O)N([C@@H](C)CO)C[C@@H](C)[C@H](CN(C)C(=O)NC(C)C)O3)cc1 | inactive
32 | C[C@@H]1CN([C@@H](C)CO)C(=O)Cc2cc(NS(=O)(=O)c3ccc(Cl)cc3)ccc2O[C@H]1CN(C)Cc1ccc(Cl)c(Cl)c1 | active
33 | C[C@@H]1CCCCO[C@@H](CN(C)C(=O)C2CCCCC2)[C@@H](C)CN([C@H](C)CO)C(=O)c2cc(NC(=O)Nc3cccc4ccccc34)ccc2O1 | inactive
34 | C[C@@H]1CN([C@@H](C)CO)C(=O)c2cc(-c3cccc(C(=O)N(C)C)c3)cnc2O[C@@H]1CN(C)S(=O)(=O)c1cccc(F)c1 | inactive
35 | C[C@@H]1CN([C@@H](C)CO)C(=O)Cc2cc(NS(=O)(=O)c3cn(C)cn3)ccc2O[C@@H]1CN(C)Cc1ccncc1 | inactive
36 | CCC(=O)OCC(=O)C1(OC(=O)CC)C(C)CC2C3CCC4=CC(=O)C=CC4(C)C3(Cl)C(O)CC21C (stereo not given) | inactive
37 | C[C@H]1CCCCO[C@H](CN(C)CC2CCCCC2)[C@@H](C)CN([C@@H](C)CO)C(=O)c2cc(NC(=O)Nc3cccc4ccccc34)ccc2O1 | active
38 | CN(C)CC(=O)N1[C@@H]2Cn3c(ccc(-c4ccccc4)c3=O)[C@H]1[C@@H](C(=O)N1CCOCC1)[C@@H]2CO | inactive
39 | COc1ccc(S(=O)(=O)N(C)C[C@H]2OCCCC[C@H](C)Oc3ccc(NC(=O)c4ccccc4)cc3C(=O)N([C@@H](C)CO)C[C@H]2C)cc1 | inactive
40 | COc1ccccc1-c1cccc(-c2nc(C(=O)Nc3nccs3)cc3c2[C@H](CCO)N(C(=O)CC2CC2)C3)c1 | inactive
